Source: PubChem BioAssay
Gli-Sufu antag = antagonists of Gli-Sufu signaling | inhibition, % at 5 µM | AID 588413 | Sufu-KO-LIGHT fibroblasts, Gli luciferase reporter luminescence | 340,000 tested, 0.74% active;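 active = inhibition above about 55%, limit read from the data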
CSC inhib = blocks cancer stem cells; cancer stem cell-like cells viability, luminescence; inhibition, % at 7.5 µM; 300,000 tested, 1.1% active; in the data active = inhibition above about 75%; inconclusive = no clear call, values can overlap the other calls; tested in HMLE shEcad cells
Jurkat NFkB inh = lowers PMA/ionomycin-induced NF-kB signal in Jurkat cells | PMA/ionomycin-induced NF-kB luciferase reporter, luminescence | inhibition, % at 4 µM | 330,000 tested, 0.53% active; in the data active = inhibition above about 50%
697 NFkB inh = lowers PMA/ionomycin-induced NF-kB signal in 697 B cells | 697 B-cell NF-kB luciferase reporter, 16 h | inhibition, % at 4 µM | 330,000 tested, 0.33% active; in the data active = inhibition above about 35%
Beta cell apopt = beta cell apoptosis inhibition; INS-1E cytokine-induced death, ATP luminescence, 48 h; percent of positive-control rescue, neutral wells zero; protection from apoptosis, % (no concentration beside the values); 300,000 tested, 0.8% active;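 active = Every replicate reaches about 75%, or at least half do and their mean reaches it too, limit read from the data; inconclusive = At least half of replicates reach the limit but their mean does not; inactive = Under half of replicates reach the limit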;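 note: higher means more ATP so stronger rescue from cytokine killing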
Mdm2 MdmX PPI = disrupts the human Mdm2-MdmX interaction | O15151+Q00987 | SaOS-2 split-luciferase Mdm2/MdmX complementation, luminescence | inhibition, % at 8 µM | 330,000 tested, 3% active | AID 485346;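 active = inhibition of at least 50% at 8 µM in the primary screen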
Target sequence (O15151 whole entry, looked up): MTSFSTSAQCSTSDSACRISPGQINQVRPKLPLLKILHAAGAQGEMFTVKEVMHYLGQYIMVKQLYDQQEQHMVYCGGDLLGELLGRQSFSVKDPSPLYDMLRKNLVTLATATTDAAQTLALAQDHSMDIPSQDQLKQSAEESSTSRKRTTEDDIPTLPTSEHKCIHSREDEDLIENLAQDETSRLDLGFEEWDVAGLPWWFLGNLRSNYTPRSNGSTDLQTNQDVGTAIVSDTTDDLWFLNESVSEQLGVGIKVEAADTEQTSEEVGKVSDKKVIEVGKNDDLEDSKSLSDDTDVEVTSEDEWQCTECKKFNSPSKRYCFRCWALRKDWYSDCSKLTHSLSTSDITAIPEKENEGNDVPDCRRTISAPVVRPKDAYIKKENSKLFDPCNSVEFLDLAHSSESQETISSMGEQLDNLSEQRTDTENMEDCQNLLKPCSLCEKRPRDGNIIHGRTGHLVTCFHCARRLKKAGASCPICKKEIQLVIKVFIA
Target sequence (Q00987 whole entry, looked up): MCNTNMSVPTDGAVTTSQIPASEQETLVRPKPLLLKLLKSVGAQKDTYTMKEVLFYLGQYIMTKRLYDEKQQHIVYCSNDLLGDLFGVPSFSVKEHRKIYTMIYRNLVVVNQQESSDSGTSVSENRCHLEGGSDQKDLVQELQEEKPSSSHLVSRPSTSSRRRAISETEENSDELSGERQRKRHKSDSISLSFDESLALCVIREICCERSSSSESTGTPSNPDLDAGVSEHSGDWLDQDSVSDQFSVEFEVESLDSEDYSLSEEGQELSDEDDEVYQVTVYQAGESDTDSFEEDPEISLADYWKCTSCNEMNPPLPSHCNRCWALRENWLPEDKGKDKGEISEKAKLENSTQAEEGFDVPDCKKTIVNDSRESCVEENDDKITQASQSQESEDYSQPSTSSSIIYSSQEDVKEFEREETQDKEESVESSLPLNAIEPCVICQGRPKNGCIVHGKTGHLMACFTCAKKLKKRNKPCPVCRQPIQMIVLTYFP
Mdm2-MdmX conf = human Mdm2/MdmX binding inhibition, confirmed. 10,000 tested, 55% active. shares compounds with Mdm2 MdmX PPI. inhibition, % at 8 µM. luminescent assay; in the data active = inhibition above about 40%
FLuc counter = full-length luciferase inhibition in Mdm2/MdmX counter-screen | shares compounds with Mdm2 MdmX PPI | SaOS-2 full-length luciferase counterscreen, luminescence | inhibition, % at 8 µM | 6,200 tested, 77% active;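 active = mean inhibition at 8 µM reaching about 37%, which flags the compound as non-specific, limit read from the data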;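 note: p53-null SaOS-2 cells with luciferase driven by a doxycycline-inducible promoter; compound on cells about two nights before reading with doxycycline added after day one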
A number is an active result; 0 = inactive; ? = inconclusive; - = not tested or not shown; ! = not active in a repeat. The list is not random: actives were taken first. Their share in the collection is about 4.5%.

SMILES	Gli-Sufu antag	CSC inhib	Jurkat NFkB inh	697 NFkB inh	Beta cell apopt	Mdm2 MdmX PPI	Mdm2-MdmX conf	others
O=C1/C(=C/c2ccc(Cl)cc2)SC(=S)N1CCC(=O)N1CCCCC1CCO (stereo not drawn)	0	0	0	0	0	0	-
CN(C)S(=O)(=O)c1ccc(NC(=O)CN2C(=O)NC(Cc3ccccc3)C2=O)cc1 (stereo not drawn)	0	0	0	0	0	0	-
CC(NC(=O)c1ccccc1F)c1nnc(SCC(=O)Nc2nnc(C3CC3)s2)n1C (stereo not drawn)	0	0	0	0	0	0	-
O=[N+]([O-])c1ccc(O)c(/C=N/NC(=S)Nc2ccc(Cl)cc2Cl)c1	0	76	0	0	121	78	48	FLuc counter=41
Cc1ccc(-c2cc3nc(-c4ccccc4)cc(N4CCOCC4)n3n2)cc1	0	-	-	-	-	-	-
CCOc1ccc(CN2CCN(CC(O)Cn3c4ccccc4c4ccccc43)CC2)cc1 (stereo not drawn)	0	0	0	0	0	89	72	FLuc counter=0
CCOc1ccc2nc(Cl)c(/C=C/C(=O)c3ccco3)cc2c1	0	0	0	0	0	53	0
O=C(NCC1CCCO1)c1cc2ccccc2o1 (stereo not drawn)	0	0	0	0	0	0	-
COc1cccc(-c2nc(C(=O)NCC3CCCO3)cc3c2[nH]c2ccccc23)c1 (stereo not drawn)	0	0	0	0	0	64.7	0
COC(=O)c1c(C)n(-c2ccc(C)cc2)c2ccc(O)cc12	0	-	0	0	-	53	46	FLuc counter=55
NS(=O)(=O)c1ccc(Sc2ccc3ccccc3c2)nc1	0	0	0	0	0	0	-
Cc1cccc(Oc2ccccc2NC(=O)CSCC(=O)Nc2cc(C)on2)c1	0	-	0	0	-	67	58	FLuc counter=108
COc1ccc(NC(=O)c2cccc3c2C(=O)c2ccc(-c4ccc(F)cc4OCc4ccccc4)cc2S3(=O)=O)cc1	0	0	0	0	0	78	0
C=CCS(=O)(=O)c1nc2ccccc2s1	0	0	0	0	0	62.5	0	FLuc counter=42.2
Cc1cccc(NC(=S)N=Nc2c(O)n(CN3CCOCC3)c3ccccc23)c1C	0	0	0	0	0	0	-
C=CC[C@@H](CC(=O)N[C@H](CO)Cc1ccccc1)C(=O)NC[C@H](OC(=O)[C@@H](CC=C)Cc1ccc(F)cc1)c1ccccc1	0	0	0	0	0	58.8	55.2	FLuc counter=61.6
COc1ccc2nc(NC(=O)CSc3nnc(C)s3)sc2c1	0	0	0	0	0	80.0	0
O=S(=O)(c1cccs1)N1CCN(c2ccc(O)cc2)CC1	0	0	0	0	0	0	-
COc1ccc(OC(=O)N2CCOCC2)cc1	0	0	0	0	0	0	-
CCCC(NCC(O)COc1ccc(-c2ccccc2)cc1)c1ccccc1 (stereo not drawn)	0	-	0	0	0	100	56	FLuc counter=60
COc1cc(OC)cc(-c2nnc(NC(=O)c3ccc4c(c3)OCCO4)o2)c1	0	0	0	0	-	53	0
O=c1c2ccccc2nc(CSc2nnnn2-c2ccccc2)n1-c1ccccc1Cl	0	0	0	0	0	68	43	FLuc counter=64
Cc1cc(SCC(=O)Nc2c(C)n(C)n(-c3ccccc3)c2=O)nc2ccccc12	0	0	0	0	0	0	-
O=C(CN1c2ccccc2Sc2ccccc21)NNC(=O)Nc1ccc(Cl)cc1	0	-	0	0	-	54.1	0	FLuc counter=53.7
O=C1c2ccccc2NC(c2ccc(-c3ccc(F)cc3)o2)N1O (stereo not drawn)	0	0	0	0	0	0	-
SMILES	Gli-Sufu antag	CSC inhib	Jurkat NFkB inh	697 NFkB inh	Beta cell apopt	Mdm2 MdmX PPI	Mdm2-MdmX conf	others
NS(=O)(=O)c1cccc(NC(=O)COC(=O)Cn2cc(C(F)(F)F)ccc2=O)c1	0	0	0	0	0	0	-
O=C(Nc1ccc(OC(F)(F)F)cc1)Nc1cccc([N+](=O)[O-])c1	0	-	0	0	102	95	90	FLuc counter=0
COc1ccc(C[C@H]2CN3C(=NC[C@@H]3Cc3ccc(O)cc3)N2C[C@H](C)NC(=O)c2ccc(C)c(Br)c2)cc1	0	0	0	0	0	86	0
CC[C@H](C)C(=O)O[C@H]1C[C@@H](C)C=C2C=C[C@H](C)[C@H](CC[C@@H]3C[C@@H](O)CC(=O)O3)[C@H]21	0	0	0	0	0	52.7!	0
Cc1csc(SCC(=O)NC2CCS(=O)(=O)C2)n1 (stereo not drawn)	0	-	0	0	0	0	-
CCC(=O)NC1=C(Cl)C(=O)C(NC(=O)CC)=C(Cl)C1=O	0	-	0	0	-	57.9	43.5	FLuc counter=0
COc1ccc([N+](=O)[O-])cc1NCc1ccccc1	0	0	0	0	0	70	0	FLuc counter=98
Cc1nn(-c2ccc(F)cc2)c(Cl)c1/C=C/C(=O)OCC(=O)Nc1ccc(F)cc1F	0	0	0	0	0	0	-
N/C(=N\OC(=O)c1ccccc1)c1ccccn1	0	0	0	0	0	0	-
O=C(O)C(c1ccccc1)C(O)c1ccc2c(c1)OCO2 (stereo not drawn)	0	-	-	-	-	-	-
CC(C)CNS(=O)(=O)c1ccc(CCC(=O)NCCc2ccccc2)cc1	0	0	0	0	-	0	-
CCOC(=O)c1c(-c2ccc(C)o2)csc1NC(=O)CSc1nnc(C)s1	0	0	0	0	0	0	-
C=CCn1c(O)c(N=NC(=S)Nc2ccc(OC)c(Cl)c2)c2ccccc21	0	0	0	0	0	0	-
O=C(NCC(c1ccco1)N1CCc2ccccc2C1)c1ccc(Br)cc1 (stereo not drawn)	0	0	0	0	0	0	-
CCN1CCN(c2ccc(S(=O)(=O)N3CCCCC3)cc2NC(=O)/C=C/c2ccc(F)cc2)CC1	0	0	0	0	0	53	45	FLuc counter=87
Cn1c(=O)c2c(SCC(=O)Nc3cccc(F)c3)nc(-c3ccco3)nc2n(C)c1=O	0	0	0	0	0	100	0
Cc1cccc(NC(=O)CNC(=O)c2sc3ccccc3c2Cl)n1	0	0	0	0	0	0	-
CC1=NN(c2nc(-c3ccc(C)cc3)cs2)C(=O)C1N=Nc1ccccc1O (stereo not drawn)	0	0	0	0	0	72.5	80.0	FLuc counter=0
Cc1c(CCOC(=O)C23CC4(C)CC(C)(CC(C)(C4)C2)C3)sc[n+]1CC(=O)c1ccccc1	0	-	0	0	0	0	-
CC(NC(=O)/C(C#N)=C/c1ccc(Cl)c([N+](=O)[O-])c1)c1ccccc1 (stereo not drawn)	0	0	0	0	0	100	67	FLuc counter=0
O=C(c1cc(COc2ccc3ncccc3c2)on1)N1CCC(O)CC1	0	0	0	0	-	0	-
CSc1cccc(NC(=O)c2ccc(NC3=NC4CS(=O)(=O)CC4S3)cc2)c1 (stereo not drawn)	0	-	0	0	0	0	-
O=C(Cc1coc2cc(O)ccc12)NNC(=O)c1ccc(Br)s1	0	0	0	0	0	0	-
O=C(OCc1ccccc1)N(CCCCN(CCCNCc1ccccc1)C(=O)OCc1ccccc1)CCCNCc1ccccc1	0	-	-	-	-	-	-
